MITF TRPM1 inh – reduces MITF-dependent TRPM1 promoter luciferase signal; SK-MEL-5 TRPM1 promoter luciferase, 24 h; inhibition, % at 12.5 µM; 330,000 tested, 0.83% active; AID 488899;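 active = mean inhibition across replicates of 60% or more, whatever share of single replicates reaches that level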
TROY NFkB inh – inhibitors of TROY-dependent NF-kB signaling | Q293 LMP1-TROYcd NF-kB luciferase reporter, 4 h | inhibition, % at 10 µM | 360,000 tested, 0.98% active | AID 1347056;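 active = compounds whose plate-normalised and pattern-corrected inhibition of the luciferase reporter signal at the single screening dose is 50% or more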
Shn3 3UTR inh – Schnurri-3 reporter inhibition in Clone20 osteoblasts. Clone20 osteoblast Shn3 3'UTR firefly luciferase, 24 h. inhibition, % at 12.5 µM. 360,000 tested, 0.52% active;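 active = mean inhibition of at least 75% with every replicate also reaching 75%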;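 note: 0% = median of neutral control wells and 100% = pilot-screen positive control compound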
Peg3 prom inh – reduces Peg3 promoter-driven luciferase expression in HeLa. inhibition, % at 20 µM. HeLa PEG-Prom luciferase reporter, luminescence, overnight. AID 588405. 360,000 tested, 1.7% active;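 active = inhibition of at least 50% at 20 µM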
TWEAK-Fn14 inh – TWEAK-Fn14 signaling inhibition. TWEAK-stimulated Fn14 reporter cells, luciferase luminescence, 8 h. inhibition, % at 10 µM. 360,000 tested, 2% active. AID 1159606; in the data active = inhibition above about 50%
LMP1 NFkB inh – inhibitors of Epstein-Barr LMP1-induced NF-kappaB reporter. 350,000 tested, 0.69% active. inhibition, % at 12.5 µM. LMP1-induced NF-kappaB luciferase reporter cells, luminescence; in the data active = inhibition above about 41%;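 note: 0% = neutral control wells and 100% = reference inhibitor control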
Numbers without * were called inactive; ? = inconclusive; · = not tested or not shown. Hits are enriched below; roughly 4.1% of the tested compounds scored in any of these assays.

SMILES	MITF TRPM1 inh	TROY NFkB inh	Shn3 3UTR inh	Peg3 prom inh	TWEAK-Fn14 inh	LMP1 NFkB inh
O=C(Nc1ccc(Cl)cc1)N1CCSCC1	-20.8	-23.3	-9.3	-30.7	-16.1	-11.9
O=C(CC[C@H]1O[C@@H](n2ccc(=O)[nH]c2=O)[C@H](O)[C@@H]1O)N[C@@H](Cc1ccccc1)C(=O)NCC1CCCO1 (stereo partly drawn)	·	54.0*	25.3	-4.4	-4.7	·
O=S(=O)(c1cnc(Cl)c(Cl)c1)N1CCc2ccccc21	15.4	10.1	9.1	42.0	22.2	-2.2
O=C(COc1ccc(Cl)cc1Cl)NC(=S)N1CCCc2ccccc21	-18.4	9.8	0.5	-44.6	57.8*	-13.5
O=C(CSc1nnc(C2CC2)n1C1CC1)c1cc(F)ccc1F	0.7	-11.7	-14.3	-9.0	-0.1	5.0
CN(C)c1ccc(C=Nc2ccccc2C(N)=O)cc1	5.6	-49.1	1.1	63.2*	-2.3	27.1
COc1ccc(OC)c(NC(=O)N2CCCc3ccccc32)c1	11.7	75.8*	9.9	11.5	44.3	-2.6
COc1cc(OC)cc(-c2c(C#Cc3ccsc3)c3cc(-c4cccc5[nH]cc(C=O)c45)ccc3n2C)c1	7.9	3.9	-9.6	53.8*	9.5	-10.9
CC(C)(C)c1nc(NCCO)c2nnn(Cc3ccccc3)c2n1	-6.6	5.2	4.3	25.8	-4.8	-2.7
O=C(Cc1ccccc1)NCCS(=O)c1ccc(Cl)cc1 (stereo not drawn)	9.9	11.8	92.5*	3.6	-6.5	-2.7
COc1cc2ncnc(NCc3ccccc3C)c2cc1OC	2.2	5.2	3.4	10.5	15.7	18.1
C/C=C(\C)C(=O)OC1CC(C)(C)C[C@H]2C3=CC[C@@H]4[C@@]5(C)CCC(O[C@@H]6O[C@@H](C(=O)O)[C@@H](O)C(O[C@@H]7OC[C@H](O)[C@@H](O)[C@@H]7O[C@@H]7OC(CO)C(O)[C@@H](O)[C@@H]7O)C6O[C@@H]6OC(CO)C(O)C(O)C6O)[C@@](C)(CO)[C@@H]5CC[C@]4(C)[C@]3(C)CC(O)[C@@]12CO (stereo partly drawn)	45.9	-13.2	9.5	59.5*	1.5	8.1
CCCCCn1c(=NC(=O)c2cccnc2)c(C#N)cc2c(=O)n3cccc(C)c3nc21	13.8	-0.8	-8.5	55.8*	29.8	-1.6
c1cc(N2CCOCC2)ccc1-c1ccc2nncn2c1	·	86.4*	-22.1	8.5	89.9*	·
CN(C)c1ccc(S(=O)(=O)NCC(=O)NCCC2=CCCCC2)cc1[N+](=O)[O-]	9.0	-9.5	6.3	10.3	1.3	1.3
COc1cc(OC)cc(-c2cc3nc(C)c(CCC(=O)O)c(C)n3n2)c1	·	58.5*	78.5	31.9	90.3*	52.7*
Cc1cc(N2CCOCC2)n2ncc(-c3ccccc3)c2n1	6.5	75.1*	-6.2	-41.3	86.2*	4.0
COc1ccc(OCC(=O)Nc2nccs2)cc1	-1.0	46.0	5.6	-3.2	80.6*	?
COc1ccc2c(C(=O)CCl)c[nH]c2c1	74.7*	3.8	12.8	48.1	53.1*	-4.5
CCN1C(=O)S/C(=C/c2ccc(Sc3nc4ccccc4[nH]3)o2)C1=O	6.2	31.7	53.9	-33.6	79.2*	23.5
CC(NC(=O)C1CCN(CCOc2ccc(Cl)cc2)CC1)c1cccc2ccccc12 (stereo not drawn)	·	13.8	13.2	69.3*	-0.5	·
COc1ccc(/C=C2\Cc3ccccc3C2=O)cc1OC	-5.3	-66.1	-16.1	-37.8	-4.8	2.2
O=C(CCNC(=O)c1ccccc1Cl)Nc1nc(-c2ccc3ccccc3c2)cs1	-7.4	34.1	28.3	-0.9	53.3*	21.7
CCn1nnc2cc(C(=O)NCCc3ccccc3F)ccc21	-8.7	31.1	19.4	0.8	82.3*	?
CCN(CC)c1ccc(/C=N/NC(=O)c2c(-c3ccccc3)noc2C)cc1	-4.6	52.8*	15.4	13.9	18.1	6.7
SMILES	MITF TRPM1 inh	TROY NFkB inh	Shn3 3UTR inh	Peg3 prom inh	TWEAK-Fn14 inh	LMP1 NFkB inh
O=C(NC1CC1)C1CC(=O)N(c2cccc(Cl)c2Cl)C1 (stereo not drawn)	-9.9	-7.6	-27.1	-2.9	-11.3	-0.6
O=C(Nc1cccc(S(=O)(=O)NC2=NCCC2)c1)C1CC(=O)N(c2ccc3c(c2)OCCO3)C1 (stereo not drawn)	4.0	5.2	87.2*	-1.6	38.7	5.0
O=CC1=C(c2ccccc2)Oc2ccccc2O1	12.3	38.0	3.6	97.9*	58.3*	4.4
O=C(CN(Cc1ccccc1)C(=O)CCC(=O)Nc1nccs1)NCc1ccccc1	-3.2	3.7	17.2	15.0	42.8	-0.7
CS(=O)(=O)c1ccc(C(=O)OCC(=O)N2CCN(CCC3CCCCC3)CC2)cc1[N+](=O)[O-]	·	33.8	95.9*	97.0*	79.1*	·
Cc1ccc2c(c1)N(CC(=O)NCC1CCCO1)C(=O)C(C(C)C)O2 (stereo not drawn)	11.3	-11.4	-6.0	-13.6	4.3	-12.1
O=C(CN1c2ccccc2Sc2ccccc21)NNC(=S)Nc1ccc(Cl)cc1Cl	-2.9	52.0*	10.9	50.4*	-6.6	3.1
S=c1nc(NCc2cccc(Cl)c2)c2ccccc2[nH]1	6.4	13.0	17.1	18.6	12.9	1.5
CC(C)c1cc(C(=O)NNC(=S)NC2CCCCC2)cs1	-17.6	48.9	-7.9	-192.7	50.3*	-11.6
CCC(C(=O)NCCc1ccc(S(N)(=O)=O)cc1)c1ccccc1 (stereo not drawn)	11.0	2.8	-1.1	7.0	-1.6	-0.1
CCOC(=O)[C@]12CCC=C1N(Cc1cccc3ccccc13)C(=O)[C@H](CC(=O)NCc1ccc(OC)c(OC)c1)C2	·	33.7	·	·	60.5*	·
Cc1ccc2c(c1)C1(OCCCO1)C(=O)N2CC#N	-2.1	10.0	-4.8	21.1	8.4	-0.1
CCOC(=O)c1ccc(N=c2sc(C(=O)OC)cc(=O)n2-c2ccc(C(=O)OCC)cc2)cc1	30.4	20.5	1.9	98.9*	54.1*	-1.9
Cc1ccc(-c2csc(N3CCN(CCCn4c(-c5ccncc5)nc5ccccc54)CC3)n2)cc1	67.2*	0.9	5.6	35.9	-6.4	33.2
Cc1ccc(N2CC(C(=O)Nc3ccc4c(c3)OCCO4)CC2=O)cc1C (stereo not drawn)	-4.5	46.5	14.1	39.1	54.4*	-1.8
Cc1nn(C)c(NC(=O)c2ccc(Cl)cc2Cl)c1Br	9.9	6.3	7.3	2.9	16.2	1.0
CC1NC(=O)c2ccccc2-n2c1nc1ccc(F)cc1c2=O (stereo not drawn)	·	-9.0	-39.0	13.8	8.4	·
C=CCSc1nnc(NC(=O)c2nc(SCC)ncc2Cl)s1	3.5	0.3	-4.9	-0.1	-10.4	-15.1
COc1ccc(-c2nn(-c3ccccc3)cc2CO)cc1	-47.4	-73.3	-9.4	-150.1	-2.1	-11.0
COc1ccc(Br)cc1C(=O)Nc1ccc(C(=O)O)cc1	1.6	-16.1	7.0	1.8	-32.2	4.9
O=C(O)c1cc(N/N=C/c2ccc3c(c2)OCO3)ccc1Cl	39.1	-60.4	-9.1	-0.4	19.9	-3.8
CN(CC(=O)Nc1ncn[nH]1)S(=O)(=O)c1ccc(Cl)cc1	3.8	-5.8	-2.6	11.3	5.0	-5.7
COc1ccc(C2(CNS(=O)(=O)c3ccccc3)CCOCC2)cc1	-1.7	5.3	-1.2	8.2	3.7	-1.6

Bioassay records as filed in PubChem.
